Seven molecules from PubChem BioAssay (EPA / NIEHS) can be followed below.

SMILES strings stand for the structures. Results filed as inconclusive are left out. Active and inactive are the calls of the source. Rule for the calls, unless noted: active = hit-call score of the fitted dose curve at least 0.9, where 1 is the maximum; inactive = score below 0.9.

Test [1] in a line: APR_HepG2_CellCycleArrest_1hr: Apredica 1-hour HepG2 Assay for Cell Cycle Arrest (AID 2282666). Conditions: high-content imaging, actives raise or lower the signal. The procedure, abridged: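 HepG2 cells exposed for 1 h to 0.39–200 uM compound (0.5% DMSO). Fixed, Hoechst-stained nuclei imaged by ArrayScan; DNA content quantified by Cell Cycle analysis; bidirectional fit against DMSO.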

Test [2] in a line: ACEA_ER_80hr: ACEA Biosciences xCELLigence Real-Time Cell Analysis on Estrogen Receptor Agonism for Proliferation (AID 2282667; active = hit-call score of the fitted dose curve at least 0.9, where 1 is the maximum). Conditions: T47D proliferation, impedance (xCELLigence), 80 h. An outline of the steps: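 Estrogen-driven proliferation is captured as electrode impedance in T47D cells 80 h after compound addition. Test articles ran at 8 concentrations, 1:4 dilutions from 100 uM final, in two replicate plates.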

A short description of test [3]: APR_HepG2_MicrotubuleCSK_1hr: Apredica 1-hour HepG2 Assay for Microtubule CSK Stabilty (AID 2282669). Conditions: HepG2 microtubule cytoskeleton imaging, actives raise or lower the signal. An outline of the steps:
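HepG2 cells exposed 1 h to 0.39–200 uM compound (0.5% DMSO, duplicates), then formaldehyde-fixed, permeabilized and immunostained for alpha-tubulin with Hoechst nuclei. Imaged by ArrayScan high-content analysis; bidirectional fit versus DMSO.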

Test [4] can be described thus: APR_HepG2_NuclearSize_1hr: Apredica 1-hour HepG2 Assay for Nuclear Size (AID 2282670). Conditions: high-content imaging, actives raise or lower the signal. The procedure, abridged: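 HepG2 cells dosed 1 hr with 0.39–200 uM compound (0.5% DMSO), formaldehyde-fixed, Hoechst 33342-stained and imaged at 20x; nuclear diameter from nuclear stain, fitted bidirectionally against DMSO.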

A short description of test [5]: APR_HepG2_p53Act_1hr: Apredica 1-hour HepG2 Assay for p53 Activation (AID 2282671). Conditions: high-content imaging, actives raise or lower the signal. An outline of the steps: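 HepG2 cells treated 1 h with compound at 0.39–200 uM (10 concentrations, duplicate) in 0.5% DMSO. Formaldehyde-fixed, permeabilised cells immunostained for p53 with Hoechst 33342; high-content imaging, bidirectional fit versus DMSO.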

Test [6] can be described thus: APR_HepG2_MitoticArrest_1hr: Apredica 1-hour HepG2 Assay for Mitotic Arrest (AID 2282672). Conditions: high-content imaging, actives raise or lower the signal. The procedure, abridged:
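HepG2 cells exposed 1 hr to compounds at 0.39–200 uM (0.5% v/v DMSO final), then fixed in 3.7% formaldehyde and immunostained for phospho-histone H3 with Hoechst 33342. Mitotic arrest scored by automated fluorescence imaging, fitted bidirectionally versus DMSO.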

Test [7] can be described thus: APR_HepG2_P-H2AX_1hr: Apredica 1-hour HepG2 Assay for H2AX Phosphorylation (AID 2282673). Conditions: high-content imaging, actives raise or lower the signal. The procedure, abridged: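 HepG2 dosed 1 hr at 0.39-200 uM (0.5% DMSO final), duplicate. Fixed in 3.7% formaldehyde, Triton permeabilized, immunostained for phospho-histone H2A.x (1:200) with Hoechst 33342; ArrayScan 20x imaging, bidirectional fit vs DMSO.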

Test [8] in a line: APR_HepG2_MitoMass_1hr: Apredica 1-hour HepG2 Assay for Mitochondrial Mass (AID 2282674). Conditions: high-content imaging, actives raise or lower the signal. The procedure, abridged: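 HepG2 cells dosed 1 hr with 0.39-200 uM compound (0.5% DMSO), duplicate wells. Mitochondria stained with 250 nM MitoTracker Red CMXRos for 30 min before formaldehyde fixation, imaged at 20x by ArrayScan; bidirectional fit versus DMSO.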

Test [9] in a line: APR_HepG2_MitoMembPot_1hr: Apredica 1-hour HepG2 Assay for Mitochondrial Membrane Potential (AID 2282675). Conditions: imaging, actives raise or lower the signal. An outline of the steps: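 HepG2 cells dosed 1 hour with 0.39–200 uM compound in duplicate, 0.5% DMSO final. MitoTracker Red CMXRos (250 nM, 30 min) loaded before formaldehyde fixation; fluorescence quantified by high-content imaging, bidirectional fitting versus DMSO.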

A short description of test [10]: APR_HepG2_CellCycleArrest_24hr: Apredica 24-hour HepG2 Assay for Cell Cycle Arrest (AID 2282905).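 Note: cell cycle arrest scored as ratio of 2N to 4N nuclear DNA content.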 Conditions: imaging, actives raise or lower the signal. The procedure, abridged: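 Compounds at 0.39–200 uM (0.5% DMSO) for 24 h, then fixed and Hoechst 33342 stained. Cell-cycle analysis of nuclear DNA content by high-content imaging, fitted bidirectionally versus DMSO.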

The nature of test [11]: APR_HepG2_StressKinase_1hr: Apredica 1-hour HepG2 Assay for Stress Kinase (AID 2282906). Conditions: HepG2 stress kinase (phospho-c-Jun) imaging, actives raise or lower the signal. An outline of the steps:
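HepG2 cells dosed 0.39-200 uM (0.5% DMSO) for 1 h, then formaldehyde-fixed. Stress kinase read by phospho-c-Jun immunofluorescence using high-content imaging; bidirectional fit vs DMSO.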

The nature of test [12]: APR_HepG2_NuclearSize_24hr: Apredica 24-hour HepG2 Assay for Nuclear Size (AID 2282907). Conditions: high-content imaging, actives raise or lower the signal. An outline of the steps:
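HepG2 cells exposed 24 h to compounds at 0.39–200 uM (0.5% DMSO), fixed, Hoechst 33342 stained and imaged at 20x; nuclear diameter measured by automated image analysis, fitted bidirectionally against DMSO controls.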

Test [13] is described as follows: APR_HepG2_CellLoss_24hr: Apredica 24-hour HepG2 Assay for Cell Loss (AID 2282908).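 For AC50: fit in both directions so a hit may be cell loss or gain.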 Conditions: high-content imaging. An outline of the steps: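 HepG2 cells exposed 24 hr to 0.39–200 uM compound in duplicate at 0.5% v/v final DMSO. Cells fixed in 3.7% formaldehyde and Hoechst 33342-stained. Cell number came from nuclear imaging at 20x. Bidirectional fit versus DMSO.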

Test [14] can be described thus: APR_HepG2_MicrotubuleCSK_24hr: Apredica 24-hour HepG2 Assay for Microtubule CSK Stabilty (AID 2282909). Conditions: HepG2 microtubule cytoskeleton imaging, actives raise or lower the signal. An outline of the steps:
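HepG2 cells were treated 24 hr with compound at 0.39–200 uM in duplicate (0.5% DMSO final), then fixed and permeabilized. Alpha-tubulin immunofluorescence was imaged by high-content microscopy, with bidirectional fitting against DMSO and taxol as positive control.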

Test [15] is described as follows: APR_HepG2_MitoticArrest_24hr: Apredica 24-hour HepG2 Assay for Mitotic Arrest (AID 2282910). Conditions: high-content imaging, actives raise or lower the signal. The procedure, abridged:
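HepG2 cells, 24 h exposure at 0.39-200 uM (10 concentrations, duplicate, 0.5% DMSO). Fixed, stained for phospho-histone H3 with Hoechst; imaged by high-content microscopy, bidirectional fit versus DMSO.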

Test [16] can be described thus: APR_HepG2_MitoMembPot_24hr: Apredica 24-hour HepG2 Assay for Mitochondrial Membrane Potential (AID 2282911). Conditions: imaging, actives raise or lower the signal. An outline of the steps: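 Mitochondrial dye uptake (MitoTracker Red CMXRos, 250 nM, 30 min pre-fixation) in HepG2 after 24 hr compound exposure, 0.39–200 uM; ArrayScan images at 20x, activity fitted in both directions relative to DMSO.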

The nature of test [17]: APR_HepG2_MitoMass_24hr: Apredica 24-hour HepG2 Assay for Mitochondrial Mass (AID 2282912). Conditions: high-content imaging, actives raise or lower the signal. An outline of the steps:
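HepG2 cells exposed 24 hr to 0.39–200 uM compound, 0.5% v/v DMSO, in duplicate. Stained before fixation with 250 nM MitoTracker Red CMXRos for 30 min, then imaged at 20x with Hoechst nuclei. Fitted in both directions against DMSO.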

Test [18] can be described thus: APR_HepG2_p53Act_24hr: Apredica 24-hour HepG2 Assay for p53 Activation (AID 2282913).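 Note: p53 protein immunofluorescence averaged per cell in HepG2 with Hoechst nuclei.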 Conditions: high-content imaging, actives raise or lower the signal. The procedure, abridged:
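Following 24 hr dosing of HepG2 at 0.39–200 uM, the cells undergo formaldehyde fixation, Triton permeabilization and multiplexed antibody labeling that includes p53 (Cy5). Signal from the imaging is referenced to DMSO solvent controls.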

Test [19] is described as follows: APR_HepG2_CellCycleArrest_72hr: Apredica 72-hour HepG2 Assay for Cell Cycle Arrest (AID 2282914). Conditions: high-content imaging, actives raise or lower the signal. An outline of the steps:
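Using multiplexed high-content imaging, HepG2 nuclei stained with Hoechst 33342 (2 ug/mL) were analysed for DNA content after fixation and permeabilization. Treatment lasted 72 hr across 0.39–200 uM in duplicate with final DMSO 0.5% v/v; DMSO served as negative control.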

Test [20] can be described thus: APR_HepG2_CellLoss_1hr: Apredica 1-hour HepG2 Assay for Cell Loss (AID 2282668).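 Note: curves fitted both ways against DMSO so gain or loss of cells counts.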 Conditions: high-content imaging. The procedure, abridged: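 HepG2 cells were treated for 1 h with compound at 0.39–200 uM, in duplicate, in 0.5% DMSO. After formaldehyde fixation, Hoechst 33342-stained nuclei were imaged on an ArrayScan to count cells. Data were fitted bidirectionally versus DMSO.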

Consider `COC(=O)N(C(=O)N1CO[C@@]2(C(=O)OC)Cc3cc(Cl)ccc3C2=N1)c1ccc(OC(F)(F)F)cc1`, for which the molecule was classed as inactive in test [1], in test [2], in test [3], in test [4], in test [5] and in test [6]. For the same molecule, the outcome in test [7], in test [8], in [9], in [10], in test [11] and in test [12] was inactive. Further, the outcome in test [13], in test [14], in [15], in test [16], in [17] and in test [18] was inactive. Also, in test [19], the result was inactive.

Turning to `CS(=O)(=O)c1ccc(C(=O)C2C(=O)CCCC2=O)c([N+](=O)[O-])c1`, the outcome in test [1], in test [2], in [20], in test [3], in test [4] and in test [5] was inactive. Also, the molecule was called inactive in test [7], in test [8], in [10], in [11], in [12] and in test [13]. Besides, the outcome in [14], in [15], in test [16], in [17] and in test [18] was inactive.

As usually defined, the AC50 is the midpoint of the concentration-response curve, whichever way the signal moves. Turning to `N#Cc1c[nH]cc1-c1cccc2c1OC(F)(F)O2`, the outcome in test [1], in test [2], in [20], in test [3], in test [5] and in test [6] was inactive. Moreover, the call in test [7], in test [8], in [11], in test [12], in [14] and in test [15] was inactive. The call in test [17] and in test [18] was inactive. For the same molecule, the AC50 was 26.9 µM (active) in test [10], 22.4 µM (active) in test [13], 53.6 µM (active) in test [16] and 39.8 µM (active) in test [19].

Consider `O=C(Nc1ccccc1-c1ccc(Cl)cc1)c1cccnc1Cl`, for which the outcome in [1], in test [2], in [20], in test [3], in test [4] and in test [5] was inactive. Besides, the result in test [7], in test [8], in test [10], in test [11], in [12] and in test [13] was inactive. The result in test [14], in test [15], in test [17] and in test [18] was inactive. Moreover, in [16], the AC50 is 66.8 µM (active).

`CN=C=S`: the call in test [1], in test [2], in test [20], in [3], in test [4] and in test [5] was inactive. The call in [7], in test [8], in test [9], in test [11], in test [12] and in test [13] was inactive. In addition, the call in test [14], in test [15], in test [16], in [17] and in [18] was inactive. For the same molecule, the figures for the AC50 in test [10] and in [19] were 69.2 µM (active) and 54.7 µM (active), respectively.

With `Cc1cc(C)nc(Nc2ccccc2)n1`, the result in test [1], in test [2], in [20], in [3], in [4] and in [5] was inactive. In addition, the result in test [7], in test [8], in [11], in test [12], in test [13] and in [14] was inactive. Further, the call in test [15], in [17] and in test [18] was inactive. For the same molecule, the AC50 is 43.7 µM (active) in test [10] and 75.7 µM (active) in test [16].

For `COP(=S)(OC)Oc1ccc([N+](=O)[O-])c(C)c1`, the outcome in [1], in [2], in [20], in test [3], in test [5] and in [6] was inactive. The result in [7], in test [8], in test [9], in test [10], in test [11] and in test [12] was inactive. For the same molecule, the molecule was called inactive in [13], in test [14], in test [15], in test [16], in test [17] and in test [18]. In test [19], the molecule was classed as inactive.
